Assay [1] concerns HT29 RNF43 G659fs (RNF43 659mut, CRISPR-edited). In words: cell viability activity relative to DMSO (negative = inhibition); higher = more viable cells (less growth inhibition). The conditions noted are these: 5 µM; 96 h. As for the experimental part:
(§1)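 Broad Repurposing Library primary screen at a single dose of 5 uM. HT29 sg-Ctrl and HT29 RNF43 G659fs CRISPR-edited isogenic cells were seeded at 2500 cells/well in 384-well plates in duplicate and treated for 96 h. Viability was read by CellTiter-Glo and reported as % activity relative to DMSO, with MG132 as the positive control (negative = growth inhibition).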

The test system of assay [2] is HT29 sg-Ctrl (RNF43 wildtype). The assay is described as above. The conditions noted are these: 5 µM; 96 h. As for the experimental part:
as §1

Molecules are shown by their SMILES.

In the case of `Cc1cc(C2CCCCC2)n(O)c(=O)c1`, the cell viability activity is -85.1% in assay [1] and -83.4% in assay [2].
In the case of `O=c1[nH]cc(F)c(=O)[nH]1`, the cell viability activity in assay [1] is -32.3%; in assay [2] it was -14.8%.
As to `COC(=O)Nc1nc2cc(C(=O)c3ccc(F)cc3)ccc2[nH]1`, the cell viability activity in assay [1] is -46.6%; in assay [2], -51.2%.
For `COc1cc(N2CCC(N3CCN(C)CC3)CC2)ccc1Nc1ncc(Cl)c(Nc2ccccc2S(=O)(=O)C(C)C)n1`, the cell viability activity in assay [1] was -53.9%; in assay [2] it was -66.5%.
Consider `CN(C)CCOc1ccc(-c2nc(-c3ccncc3)c(-c3ccc4c(c3)CC/C4=N\O)[nH]2)cc1`, for which the cell viability activity in assay [1] was -44.3%; in assay [2], -45.8%.
With `COc1ccc(N(C)c2nc(C)nc3ccccc23)cc1`, the cell viability activity in assay [1] is -59.2%; in assay [2], -68%.
For the molecule `Cc1cc(OCc2nnc(SC3CCCC3)n2-c2cccnc2)ccc1-c1ccc(S(C)(=O)=O)cc1`, the cell viability activity in assay [1] is -86.4%; in assay [2] it was -74.8%.
As to `C=CC(=O)Nc1cc(Nc2nccc(-c3cn(C)c4ccccc34)n2)c(OC)cc1N(C)CCN(C)C`, the cell viability activity in assay [1] was -82.3%; in assay [2], -50.6%.
Regarding `Cn1cnc2c(F)c(Nc3ccc(Br)cc3Cl)c(C(=O)NOCCO)cc21`, the cell viability activity was -71.6% in assay [1] and -70.6% in assay [2].
As for `Cn1cc(-c2ccc(S(=O)(=O)n3ccc(/C=C/C(=O)Nc4ccccc4N)c3)cc2)cn1`, the figures for the cell viability activity in assay [1] and in assay [2] were -62.6% and -63.3%, respectively.
In the case of `CCCS(=O)(=O)Nc1ccc(F)c(C(=O)c2c[nH]c3ncc(-c4ccc(Cl)cc4)cc23)c1F`, the cell viability activity in assay [1] is -35.4%; in assay [2] it was -47.2%.
Consider `CNC(=O)c1ccccc1Nc1cc(Nc2ccc(N3CCOCC3)cc2OC)ncc1C(F)(F)F`, for which the cell viability activity was -64.6% in assay [1] and -60% in assay [2].
As for `O=C(c1c(F)ccc(NS(=O)(=O)N2CC[C@@H](F)C2)c1F)c1c[nH]c2ncc(-c3cnc(C4CC4)nc3)cc12`, the cell viability activity in assay [1] was -66.1%; in assay [2] it was -69%.
On to `COc1cccc2c1C(=O)c1c(O)c3c(c(O)c1C2=O)C[C@@](O)(C(=O)CO)C[C@@H]3O[C@H]1C[C@H](N)[C@@H](O)[C@H](C)O1`, for which the results for the cell viability activity in assay [1] and in assay [2] were -93.5% and -76.5%, respectively.

The values are drawn from the supplement of paper PMC9177965.
